High-throughput results deposited in PubChem by National Center for Advancing Translational Sciences (NCATS).
Most compounds without a hit are left out; they make up all but 11% or so of the library.
L3MBTL1 block: qHTS Assay for the Inhibitors of L3MBTL1 | Lethal(3)malignant brain tumor-like protein 1 (Homo sapiens), Q9Y468 | AlphaScreen L3MBTL1–H3K9me1 peptide binding | Potency, µM (titrated, usually from 57.1 µM), for the others: at the top dose activity, negative = inhibition, most hits filed as inhibitors | 230,000 tested, 0.66% active | AID 485360, 2010; also: % is scaled to controls: 0 for no effect and ±100 for the full control effect; nearly all actives have a fitted effect of over 60% in size
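AlphaScreen proximity signal between nickel-chelate acceptor and streptavidin donor beads (final 10 ug/mL) reports binding of 50 nM L3MBTL1 to 75 nM biotin-H3 K9me1 peptide; complex incubated with compounds 30 min at room temperature; cefsulodin titration as control.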
BAZ2B inh: qHTS Assay for Inhibitors of BAZ2B; 360,000 tested, 4.4% active; AlphaScreen BAZ2B-H3K14Ac peptide displacement; Potency, µM (doses to about 114 µM), for the others: top-dose activity change, negative = inhibition, most hits filed as inhibitors; Bromodomain adjacent to zinc finger domain protein 2B (Homo sapiens), Q9UIF8; AID 504333, 2011; also: % is scaled to controls: 0 for no effect and ±100 for the full control effect; nearly all actives have a fitted effect of over 60% in size
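AlphaScreen displacement of biotin-H3(5-23)K14Ac peptide (50 nM final) from BAZ2B (50 nM final) in PBS pH 7.4, 0.01% Tween-20; complex preformed 30 min RT, then compounds (top 110 uM) 30 min RT, beads 20 min dark.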
JMJD2A Tudor: qHTS Assay for Inhibitors of JMJD2A-Tudor Domain; AlphaScreen JMJD2A-Tudor / H3K4me3 peptide binding; Potency, µM (highest dose often 114 µM), inactives show at the highest dose activity change, negative = inhibition, actives largely listed as inhibitors; 390,000 tested, 4.4% active; Lysine-specific demethylase 4A (Homo sapiens), O75164; AID 504339, 2011; also: % is scaled to controls: 0 for no effect and ±100 for the full control effect; nearly all actives have a fitted effect of over 50% in size
HP1b binding inh: HTS for Inhibitors of HP1-beta Chromodomain Interactions with Methylated Histone Tails; Potency, µM (highest dose often 114 µM), for the others: at the top dose activity change, negative = inhibition, usual class: inhibitors; 390,000 tested, 0.56% active; AlphaScreen HP1-beta / biotin-H3K9me3 peptide binding; also: nearly all actives have a fitted effect of over 70% in size
Target sequence (P83916 whole entry, looked up): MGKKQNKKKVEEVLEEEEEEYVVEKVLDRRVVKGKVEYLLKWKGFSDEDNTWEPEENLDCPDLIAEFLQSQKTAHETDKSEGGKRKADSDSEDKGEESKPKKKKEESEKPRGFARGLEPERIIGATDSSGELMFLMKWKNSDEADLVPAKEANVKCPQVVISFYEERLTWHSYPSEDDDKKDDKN
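AlphaScreen: HP1-beta (50 nM) preformed 30 min with biotin-H3(1-18)K9me3 peptide (50 nM) in PBS pH 7.4, 0.01% Tween-20. Compound added for 30 min at RT, then streptavidin donor/nickel chelate acceptor beads (10 ug/mL) for 30 min.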
G9a inh: qHTS Assay for Inhibitors of Histone Lysine Methyltransferase G9a; Histone-lysine N-methyltransferase EHMT2 (Homo sapiens), Q96KQ7; G9a H3K9 monomethylation, AlphaScreen, 2 h; Potency, µM (doses to about 102 µM), without a hit: top-dose activity, negative = inhibition, hits mostly inhibitors; 350,000 tested, 8.8% active; AID 504332, 2011; also: % is scaled to controls: 0 for no effect and ±100 for the full control effect; nearly all actives have a fitted effect of over 75% in size
Target sequence (Q96KQ7 913-1193 limits assumed): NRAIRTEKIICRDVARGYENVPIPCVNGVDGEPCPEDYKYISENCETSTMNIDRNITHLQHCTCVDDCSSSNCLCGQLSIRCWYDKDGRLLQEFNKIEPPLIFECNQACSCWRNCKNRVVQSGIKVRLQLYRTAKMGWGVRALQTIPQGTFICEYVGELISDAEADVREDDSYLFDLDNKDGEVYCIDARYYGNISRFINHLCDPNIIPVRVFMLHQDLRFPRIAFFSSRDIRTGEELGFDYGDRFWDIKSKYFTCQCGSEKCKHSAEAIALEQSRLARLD
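Chemiluminescent proximity detection of H3K9 monomethylation, read after 10 min bead incubation in the dark. Reaction: 20 nM G9a, 500 nM biotin-H3K9 peptide, 20 uM SAM cofactor, 2 h, room temperature, following 15 min enzyme-compound preincubation.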
The depositor's hits bear a star; ? = inconclusive; · = no result shown; [ ] = remark or other dose. Calls follow the shape of the dose curve; as a rule, active = well fitted inhibition curve with a large enough effect; inconclusive = small, poorly fitted or top-dose-only effect; inactive = no such curve, though single readings can be large or run the other way. Potency is read from the fitted curve at half-maximal effect.

SMILES	L3MBTL1 block	BAZ2B inh	JMJD2A Tudor	HP1b binding inh	G9a inh
COc1cc2ccccc2cc1C(=O)N(CCN(C)C)c1nc2ccc(Br)cc2s1	·	?	?	?	25.1µM*
COc1ccc(Nc2ccc(OC)cc2)cc1	15.8µM*	20µM*	50.1µM*	39.8µM*	·
COC(=O)c1c(SCC(=O)Nc2cccc(Cl)c2C)[nH]c2ccccc2c1=O	·	0.4%	-13.3%	25.5%	9.6%[59 µM]
C#CCOCCOCCOCCNc1nc(N2CCN(C(=O)C([C@@H](C)O)n3cc([C@@H](N)CCCCN)nn3)CC2)nc(N2CCN(C(=O)[C@H](CC(N)=O)n3cc(C(N)[C@@H](C)CC)nn3)CC2)n1 (stereo not given in full)	-1.7%	·	?	31.7%	·
O=[N+]([O-])C1C(c2ccccc2)=NOC1c1ccccc1O (stereo not given)	-6.2%	-5.2%	-23.9%	39.8%	?
COc1cc(/C=C2\C(=N)N3N=C(S(C)(=O)=O)SC3=NC2=O)ccc1OC(=O)c1ccco1	·	50.1µM*	?	-11.8%[57 µM]	44.7µM*
OCCN1CCN(CC(O)COC(c2ccc(F)cc2)c2ccc(F)cc2)CC1 (stereo not given)	·	39.8µM*	7.08µM*	?	-13.5%
Cc1ccc(CNc2ccc3c(c2)OCO3)c(C)c1	·	44.7µM*	·	·	12.6µM*
CC(=O)Nc1ccc(S(=O)(=O)NNC(=O)c2cccc(Cl)c2)cc1	3.4%	-9.2%	-24.3%	21.9%	5.62µM*
COc1ccccc1OCCCC(=O)Nc1ccc(N2CCOCC2)cc1	22.1%	-12.5%	-12.0%	29.6%	?
N#C/C(=C\c1ccccc1)C(=O)Nc1cc(S(=O)(=O)N2CCOCC2)ccc1N1CCCC1	-9.6%	-9.3%	-34.3%	-6.7%	44.7µM*
CCOC(=O)COc1ccc(C)cc1C(=O)c1ccn2nc(-c3ccc(Cl)cc3)cc2n1	·	-13.8%	-4.1%	15.4%	9.5%[59 µM]
CCN(CC(=O)Nc1ccc(C(C)=O)cc1)CC(=O)Nc1ccc2c(c1)OCCO2	-4.8%	·	0.316µM*	?	·
CCCN(C(=O)c1cc(CC)c(C)s1)c1c(N)n(Cc2ccccc2)c(=O)[nH]c1=O	-9.9%	2.3%	-11.7%	-2.9%	7.4%[0.501 µM]
CCc1ccc(/C(C)=N/NC(=O)CNC(=O)/C=C/c2ccco2)cc1	·	·	22.4µM*	22.4µM*	·
Cc1cccc2c1c(N=NC(N)=S)c(O)n2C1OC(CO)C(O)C(O)C1O (stereo not given)	4.1%	-0.2%	-1.7%	28.7%	35.5µM*
COc1ccc(Cn2c(O)c(C=Nc3ccccc3C(=O)O)c3ccccc3c2=O)cc1	-23.3%	79.4µM*	-33.8%	-10.6%	·
COCCOC(=O)c1c(C)n(S(=O)(=O)c2ccc(C)cc2)c2ccc(NS(=O)(=O)c3ccc(C)cc3)cc12	·	-12.9%	-12.5%	28.7%	?
O=C(O)c1cc2c(cc1Cl)N1CCCCCC1=NS2(=O)=O	1.4%	-14.2%	-18.8%	41.1%	-35.7%
CC(C)C(NC(=O)c1ccccc1F)C(=O)NCc1ccccc1 (stereo not given)	·	0.2%	39.8µM*	-3.6%	5.8%[59 µM]
Cc1ccc(-c2nc(N3CCCC(C)C3)c3ccccc3n2)cc1 (stereo not given)	·	64.4%	67.5%	107.6%	47.0%[59 µM]
CCOc1ccc(NC(=O)CN(C)C(=O)C2CC(=O)N(CCc3ccccc3)C2)cc1OCC (stereo not given)	6.6%	5.0%	-13.5%	29.3%	0.5%
CCOC(=O)C1Nc2ccccc2C2C(O)C(O)CC12 (stereo not given)	·	·	50.1µM*	-13.7%	·
Cc1cc(C)c2nc(SCC(=O)NC(=O)c3cccn3C)cc(C)c2c1	·	-7.8%	-14.2%	-3.6%	?
O=c1ncn(-c2ccccc2C(F)(F)F)c2ncccc12	3.9%	9.2%	-6.1%	35.0%	1.2%[59 µM]
CCOc1ccccc1-c1noc(CSc2nnc(-c3ccccc3)n2-c2ccc(F)cc2)n1	·	11.0%	-11.1%	61.3%	12.2%[59 µM]
COc1cccc(N2CCN(Cc3ccco3)CC2)c1	-4.3%	?	8.91µM*	?	·
Cc1cccc(-n2ncc(C(=O)NCc3ccco3)c2C2CCN(C(=O)OC(C)(C)C)CC2)c1	·	4.1%[57.1 µM]	?	-21.0%	-35.1%[59 µM]
COc1cc(-c2nnc(-c3cc(OC)c(OC)c(OC)c3)o2)cc(OC)c1OC	?	-3.5%	-6.1%	40.9%	-12.0%[59 µM]
